The panel holds about 83,000 compounds, 20% with a hit somewhere; the sample as a whole holds those more often.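 Each cell line was grown in a 96-well plate and treated with one concentration of compound for 48 hours. Values below 10 were considered active.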 A number with no mark means an inactive call. Calls of active or inactive are those of the source.
The compounds below were run on SF-295 CNS (assay: NCI-60 one-dose screen, 48 h (100 = growth as untreated, 0 = no growth, -100 = all killed)). Settings: 10 µM unless noted.

Row | Structure (SMILES) | growth
1 | CCC(CC)N1C(=O)/C(=c2\sc3n(c2=O)NC2C(N=3)N(CC)C(=O)N2CC)c2ccccc21 (stereo not drawn) | 20.3%
2 | CN1CCN(c2ccc(/C=N/Nc3nc4ccccc4c(=O)n3-c3ccccc3)cc2)CC1 | 101%
3 | CC1=NC2=NC(=O)/C(=C3/N=C(C)C=C(c4ccccc4)N3N)NN2C(c2ccccc2)=C1 | 106%
4 | Nc1ncc(-c2ccc3ncnc(N4CCc5cc(F)c(F)cc54)c3c2)cn1 | 20.7%
5 | COc1ccc(Oc2ccc(/C=N/NC(=O)CSc3nc4ccccc4c(=O)n3-c3ccc(Cl)cc3)cc2)cc1 | 67.7%
6 | COc1ccc2c(c1)Oc1nc(N)c(C#N)c(N)c1C2Sc1ccc(C)cc1 (stereo not drawn) | 92.9%
7 | CC(=O)C1=C(C)NC(NN)=NC1c1cccc(Cl)c1 (stereo not drawn) | 104%
8 | O=C(NNc1nc2cc(F)ccc2n2c(CO)ccc12)c1cnccn1 | 3.48% (active)
9 | NC(N)=Nc1ccc(Oc2cccc(NC(N)=Nc3ccc(Br)cc3)c2)cn1 | 44.4%
10 | CCOC(=O)C1=NNC(c2ccc(Cl)cc2)C1C(=O)N1C(=S)NC(=O)C1CC(C)C (stereo not drawn) | 106%
11 | CC/C(=C/c1c(O)cccc1OC)c1ccc2c(OC)cccc2[o+]1 | 98.5%
12 | Cn1ccnc1C(=O)/C=C/c1ccc(CNC(=O)c2ccc(Cl)cc2)cc1 | 13.8%
13 | COc1c(N2CC3CCCNC3C2)c(F)cc2c(=O)c(C(=O)N/N=C/c3ccc(F)cc3)cn(C3CC3)c12 (stereo not drawn) | 97.7%
14 | CN(C)CCNC(=O)c1ccc(-c2nc3ccc4[nH]ncc4c3c3c2CCC3)cc1 | 2.24% (active)
15 | C=C(C=O)[C@@H]1CC[C@]2(COC(C)=O)CC[C@]3(C)C(CC[C@@H]4[C@@]5(C)CC[C@H](OC(C)=O)C(C)(C)[C@@H]5CC[C@]43C)[C@@H]12 (stereo partly drawn) | 0.392% (active)
16 | COc1c(N2CC3CCCNC3C2)c(F)cc2c(=O)c(C(=O)N/N=C/c3c[nH]c4ccccc34)cn(C3CC3)c12 (stereo not drawn) | 110%
17 | COc1cc(C2N=C(NNc3ccccc3)NC(C)=C2C(C)=O)ccc1O (stereo not drawn) | 101%
18 | CCCCCc1ccc(S(=O)(=O)Nc2cccc(-c3csc(NC(=O)CNCCN(C)C)n3)c2)cc1 | 95.5%
19 | CCCCCc1ccc(S(=O)(=O)Nc2cccc(-c3csc(NC(=O)CCCCCN4CCN(CCO)CC4)n3)c2)cc1 | 91.5%

Row | Structure (SMILES) | growth
20 | CS(=O)(=O)Nc1cc(-c2ccc3ncc(C#N)c(NCc4ccccc4O)c3c2)cnc1Cl | -14.4% (active)
21 | CC(=O)N1C(=S)NC(=O)C1CC(C)C (stereo not drawn) | 102%
22 | COc1cc(/C=C2\C(=O)Nc3ccccc32)ccc1OCc1ccc(Cl)cc1 | 103%
23 | COc1cc2oc(-c3cccc(NC(=O)c4cc(N)ccc4Cl)c3)cc(=O)c2c(OC)c1OC | 91.4%
24 | COc1ccc(Cn2cc3c(c2-c2cc(OC)c(OC)c(OC)c2)CCc2c(CN4CCCC4)noc2-3)cc1 | 12.1%
25 | CCCCCc1ccc(S(=O)(=O)Nc2cccc(-c3csc(NCCN4CCN(C)CC4)n3)c2)cc1 | 107%
26 | CCC1=Cc2cc(OC)ccc2OC12C=Cc1cc(OC)ccc1O2 (stereo not drawn) | 15.7%
27 | CCCCCc1ccc(S(=O)(=O)Nc2cccc(-c3csc(NC(=O)CCCCCN4CCN(C)CC4)n3)c2)cc1 | 85.8%
28 | N#Cc1cnc2ccc(-c3cnc4[nH]ncc4c3)cc2c1N1CCc2cc(F)c(Cl)cc21 | -18.8% (active)
29 | CC(C)C[C@@H]1N[C@@]2(C(=O)Nc3ccccc32)[C@@H](c2ccc(F)cc2)[C@@H]1C(=O)c1ccc(O)cc1 | 100%
30 | O=C(NNc1nc2cc(F)cc(F)c2n2cccc12)c1cnccn1 | 10.9%
31 | O=C(NNc1nc2cc(F)c(F)cc2n2cccc12)c1cnccn1 | 11.1%
32 | O=C(CNc1nc(-c2cccc([N+](=O)[O-])c2)cs1)Nc1cccc([N+](=O)[O-])c1 | 0.245% (active)
33 | CC(Nc1c(C#N)cnc2ccc(-c3cnc(N)nc3)cc12)c1ccccc1 (stereo not drawn) | -17% (active)
34 | C=CCn1c(SCC(=O)Nc2ccc(C(=O)/C=C/c3ccc(Cl)cc3)cc2)nnc1-c1c[nH]c2ccccc12 | 46%
35 | CCCCCc1ccc(S(=O)(=O)Nc2cccc(-c3csc(NC(=O)CN4CCN(C)CC4)n3)c2)cc1 | 104%
36 | O=C(NCc1ncc[nH]1)c1ccc(-c2nc3ccc4[nH]ncc4c3c3c2CCCC3)cc1 | 31.5%
37 | Cc1c(Cl)cccc1S(=O)(=O)Nc1ccc2c(c1)C(=O)N(C1CCC(=O)NC1=O)C2=O (stereo not drawn) | 91.7%
38 | COC(=O)C1(C)CCC[C@]2(C)[C@H]3C[C@H]4C(C(C)C)=C[C@]3(CC[C@@H]12)[C@H]1[C@@H]4[C@@H](OC(=O)c2ccco2)CC[C@@H]1OC(=O)c1ccco1 (stereo partly drawn) | 98.3%

— PubChem BioAssay (NCI)
